We go through 35 compounds from PubChem BioAssay (NCI).

The panel holds about 83,000 compounds, 20% with a hit somewhere; the sample as a whole holds those more often.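 Compound tested at a single concentration for 48 hours in 96-well plates; a percent growth value below 10 was scored as active.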 Unmarked numbers belong to inactive results. Activity calls are given as the source filed them.

The subject of one test is HOP-92 NSCLC. Put plainly: NCI-60 one-dose screen, 48 h (100 = growth as untreated, 0 = no growth, -100 = all killed). The following applies: 10 µM unless noted.
As to `CCCC/C=N/NC(=S)NCc1ccccc1`, the growth is 93.6%.

For `O=C(Nc1ccc(-c2ccc3c(c2)NC(=O)/C3=C\c2ccc[nH]2)cc1)NC1CC1`, the growth is 125%.

For `NCCCCCCNc1cc(-c2cccc(OC(F)(F)F)c2)nc2ccc(N3CCCC3)cc12`, the growth is 39.3%.

A further test deals with NCI-H522 lung. Described as above. Conditions: 10 µM unless noted.
As for `O=S(=O)(Nc1ccc(-n2cnc3cc(-c4ccc(O)cc4)ccc32)cc1)c1ccccc1`, the growth was 50.8%.

With `O=S(=O)(NCCNc1nccc(-c2c(-c3cccc(O)c3)nc3occn23)n1)c1ccc(Cl)cc1`, the growth is 98.6%.

With `COc1cc(C2=NN(C(C)=O)C(c3cc(OC)c(OC)c(OC)c3)C2)ccc1O` (stereo not given), the growth is -33.8% (active).

For `N/C(=N\C(N)=N\c1nc2ccccc2s1)c1cccc(Cl)c1`, the growth is 87.5%.

With `C=C(C)[C@@H]1CC[C@]2(C(=O)N3CCN(C)CC3)CC[C@]3(C)[C@H](CC[C@@H]4[C@@]5(C)CC[C@H](OCCC#N)C(C)(C)[C@@H]5CC[C@]43C)[C@@H]12`, the growth was 95.4%.

`O=C(/C=C(O)/C=C/c1ccc(SC(F)(F)F)cc1)/C=C/c1ccc(SC(F)(F)F)cc1`: the growth was 93.7%.

For the compound `COc1cc(/C(C)=C(\c2ccc(Cl)cc2)c2ccc(OCCN(C)C)cc2)ccc1F`, the growth is 80.2%.

For `COc1cc2oc(-c3cccc(C(=O)Nc4ccc(Cl)cc4)c3)cc(=O)c2c(O)c1OC`, the growth was 60.4%.

On to `COc1ccc2nc(-c3ccc(-c4noc(-c5cc(OC)c(OC)c(OC)c5)n4)cc3)[nH]c2c1`, for which the growth is 74.9%.

As for `COC1=CC(=O)c2ccccc2C1=O`, the growth is 77.8%.

Turning to `CC(=O)Nc1cccc(-c2ccc3c(c2)NC(=O)/C3=C\c2ccc[nH]2)c1`, the growth is 16.6%.

On to `COc1c(Cl)c2c(c(OC)c1OC)-c1ccc(SC)c(=O)cc1[C@@H](NC(=O)OCC(F)(F)F)CC2`, for which the growth is 17.9%.

For the compound `COc1cc(/C=N/NC(=O)c2cnn3c2NC(c2ccccc2)C3)ccc1Oc1ccccc1` (stereo not given), the growth is 13.8%.

With `COc1cc(C(=O)Nc2cc3c(cc2Oc2cc(C)cc(C)c2)C(=O)N(C)[C@@H](CC(=O)N(C)O)C(=O)N3)c(Br)c(OC)c1OC`, the growth was -43.1% (active).

With `COc1cc2cc(CN3CCN(c4nccc(-c5ccc6ccccc6c5)n4)CC3)c(=O)[nH]c2cc1OC`, the growth is 85.6%.

In the case of `N#C/C(=C\c1c(-c2ccccc2)[nH]c2ccccc12)C(=O)c1ccc(Cl)cc1`, the growth is 35.3%.

`NS(=O)(=O)c1ccc(CCn2c(SCC(=O)c3ccc(Cl)cc3)nc3ccccc3c2=O)cc1`: the growth is 96.7%.

On to `CC(C)(C)c1ccc(NS(=O)(=O)c2ccc3nc(NC(=O)c4cnccn4)[nH]c3c2)cc1`, for which the growth was 20.4%.

As for `CCCCCN1C=C/C(=C\C(=O)N(C)c2ccc(OC(F)(F)F)cc2)c2ccccc21`, the growth was 78.5%.

On to `CCc1c2c(nc3ccc(OCc4ccc(B(O)O)cc4)cc13)-c1cc3c(c(=O)n1C2)COC(=O)[C@]3(O)CC`, for which the growth was -9.3% (active).

For `COc1cccc(C(=O)NNc2nc(Cl)nc(N3CCN(C(c4ccccc4)c4ccccc4)CC3)n2)c1`, the growth was -13.6% (active).

In the case of `COc1cccc(/C=N/NC(=O)c2cnn3c2NC(c2ccccc2)C3)c1Oc1ccccc1` (stereo not given), the growth was 54.2%.

Regarding `COc1ccc(/C=C/C(=O)Nc2cc(/C=C\c3cc(OC)c(OC)c(OC)c3)cc(OC)c2OC)cc1OC`, the growth was -21.3% (active).

As to `COc1cc2oc(-c3cccc(C(=O)Nc4ccc5c(c4)OCO5)c3)cc(=O)c2c(O)c1OC`, the growth is 76%.

Turning to `Nc1c(S(=O)(=O)O)cc2c3c(cccc13)C(=O)OC2=O`, the growth was 104%.

With `O=C1Nc2ccccc2/C1=C\c1c(-c2ccccc2)nc2ccccn12`, the growth is 22.3%.

In the case of `COc1ccc(-c2[nH][nH]c(=O)c2-c2nc3ccccc3s2)cc1`, the growth is 96.3%.

As for `Cc1ccc(-c2csc(NC(=O)CSc3nc(-c4ccccc4)cc(=O)[nH]3)n2)cc1`, the growth is 80.3%.

Take `Oc1cccc(CCc2ccc(Oc3cc(CCc4cccc(O)c4)cc(O)c3O)cc2)c1`: the growth is -8.62% (active).

Turning to `CCOc1cccc(-c2nc(N)nc(Nc3ccccc3SSc3ccccc3Nc3nc(N)nc(-c4cccc(OCC)c4)n3)n2)c1`, the growth was 90.8%.

For the compound `Nc1n[nH]c2cccc(C#Cc3cccc(C(=O)Nc4cccc(C(F)(F)F)c4)c3)c12`, the growth was 60.9%.

Regarding `O=C(Nc1ccc(Cl)cc1)c1cc(NCc2cc(O)ccc2O)ccc1O`, the growth is -59.7% (active).
